Bioassay records from PubChem.
In the library only some 3.3% were active in any assay of this set; here they are far more common.
ALOX12 inhib: qHTS Assay for Inhibitors of 12-hLO (12-human lipoxygenase) | Polyunsaturated fatty acid lipoxygenase ALOX12 (Homo sapiens), P18054 | purified 12-hLO, xylenol orange hydroperoxide absorbance | hit rate 0.12% among 150,000 | Potency, µM (top dose mostly 57.1 µM), without a hit: top-dose activity change, negative = inhibition, most hits filed as inhibitors; note: potency is the fitted concentration of half-maximal effect; % is set by controls: 0 for no effect and ±100 for the full control effect; nearly all actives have a fitted effect of over 55% in size
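Hydroperoxide output read as Fe(III)-xylenol orange absorbance, 573-to-405 nm ratio, after 30 min reaction with 40 uM arachidonic acid. Enzyme: 150 nM purified human 12hLO, 15 min compound preincubation; 25 mM Hepes pH 7.0, room temperature.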
PNC assembly inh: High Content Assay for Compounds that inhibit the Assembly of the Perinucleolar Compartment | hit rate 3.1% among 140,000 | PC3M PTB-GFP, PNC prevalence imaging, 16 h; active compounds read low | activity change (PNC), negative = inhibition, % at 10 µM;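 active = readout at or below -70, meaning at least 70% loss of cells showing the perinucleolar compartment, a nuclear body marking cancer cells; inconclusive = readout between -30 and a set limit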;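 note: plate controls were DMSO wells for no effect and camptothecin positive control wells for full effect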
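PC3M cells stably expressing PTB-GFP, 750–1000 cells/well, treated 16 h at 37 °C with compound (23 nl of library stock), in duplicate. After paraformaldehyde fixation and Hoechst stain, imaged at 20x; PNC prevalence scored by image analysis.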
HTT aggregate: qHTS Multiplex Assay to Identify Dual Action Probes in a Cell Model of Huntington: Aggregate Formation (GFP) | PC12 HttQ103-GFP aggregates, Acumen cytometry, 40 h | Potency, µM (highest dose often 46.1 µM), inactives show at the top dose activity change, negative = inhibition, hits mostly inhibitors | hit rate 1.1% among 220,000 | AID 1688, 2009; note: potency is the fitted concentration of half-maximal effect; % is set by controls: 0 for no effect and ±100 for the full control effect; nearly all actives have a fitted effect of over 60% in size
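Inducible Q103 Huntingtin exon 1–GFP PC12 line, 1500 cells/well in phenol red free DMEM with 5% equine and 5% calf serum. Tebufenozide 100 nM induced expression; compounds titrated; aggregates quantified by cytometry.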
IMPase cell inh: qHTS Assay for Identifying the Cell-Membrane Permeable IMPase Inhibitors; inhibition (IP1 accumulation), % at 46.1 µM; Inositol monophosphatase 1 (Rattus norvegicus), P97697; AID 901, 2007; CHO-M1 cells, IP1 accumulation, HTRF TR-FRET ratio; 120,000 tested, under 10 active; active = well fitted curve in the direction sought with a large enough effect in the signal ratio, not every such curve was filed as active; inconclusive = small, poorly fitted or top-dose-only effect, or a change in a side signal; inactive = no such curve, though single readings can be large or run the other way; the % refers to the signal ratio;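 note: cells stimulated with carbachol in lithium chloride buffer; plate controls were DMSO basal wells for no effect and reference inhibitor wells for full effect; higher means more IMPase inhibition seen as more IP1 and lower FRET ratio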
Target sequence (P97697 whole entry, looked up): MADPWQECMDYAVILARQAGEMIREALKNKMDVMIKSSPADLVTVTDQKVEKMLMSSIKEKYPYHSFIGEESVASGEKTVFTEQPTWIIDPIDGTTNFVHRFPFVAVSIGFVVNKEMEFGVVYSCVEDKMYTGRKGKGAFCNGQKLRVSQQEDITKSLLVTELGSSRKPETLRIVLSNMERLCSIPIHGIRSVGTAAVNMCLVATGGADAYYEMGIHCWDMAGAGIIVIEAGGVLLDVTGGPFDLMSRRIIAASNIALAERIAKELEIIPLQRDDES
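The IP-One HTRF competitive assay in carbachol-stimulated CHO-M1 cells quantifies cellular IP1. Compounds spanned up to 46 uM final, and activity is expressed as AC50 from concentration-response fits of the ratio and donor data.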
HTT cytoprotect: qHTS Multiplex Assay to Identify Dual Action Probes in a Cell Model of Huntington: Cytoprotection (ATP); PC12 HTT-Q103 induced, cytoprotection, ATP luminescence, 40 h; Potency, µM (titrated, usually from 56.4 µM), for the others: cytoprotection (ATP increase), hits mostly activators; hit rate 0.14% among 230,000; AID 1471, 2008; note: potency is the fitted concentration of half-maximal effect; % of control where 0% means no effect; nearly all actives have a fitted effect of over 45% in size
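Huntington model: PC12 line, ecdysone-inducible HTTQ103 exon1–GFP, tebufenozide 100 nM. Test articles in a dose series. Endpoint luminescence from cellular ATP.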
NPSR antagonist: qHTS Assay for Antagonists of the Neuropeptide S Receptor: cAMP Signal Transduction | Q6W5P4 | CHO-NPSR cells, cAMP TR-FRET, antagonist mode | Potency, µM (titrated, usually from 38.3 µM), for inactives: top-dose activity change, negative = inhibition, actives largely listed as inhibitors | hit rate 1% among 220,000; note: potency is the fitted concentration of half-maximal effect; % is set by controls: 0 for no effect and ±100 for the full control effect; nearly all actives have a fitted effect of over 50% in size
Target sequence (Q6W5P4 whole entry, looked up): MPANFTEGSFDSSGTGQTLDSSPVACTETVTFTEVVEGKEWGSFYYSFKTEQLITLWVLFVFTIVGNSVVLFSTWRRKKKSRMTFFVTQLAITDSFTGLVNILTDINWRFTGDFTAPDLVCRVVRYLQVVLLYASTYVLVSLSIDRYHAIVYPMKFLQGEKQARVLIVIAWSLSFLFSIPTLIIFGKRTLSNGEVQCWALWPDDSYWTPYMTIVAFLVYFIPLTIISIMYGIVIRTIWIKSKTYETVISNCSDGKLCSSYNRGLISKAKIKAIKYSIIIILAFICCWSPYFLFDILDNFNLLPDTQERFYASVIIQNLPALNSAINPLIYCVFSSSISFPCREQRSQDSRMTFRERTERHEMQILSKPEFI
* marks the source's active call; other numbers are inactive results; ? = inconclusive; / = no result shown; [ ] = another dose, or the depositor's remark. Unless noted, calls come from the whole dose curve; as a rule, active = well fitted curve in the direction sought with a large enough effect; inconclusive = small, poorly fitted or top-dose-only effect, or another doubt; inactive = no such curve, though single readings can be large; an effect the other way counts as inactive or inconclusive.

SMILES	ALOX12 inhib	PNC assembly inh	HTT aggregate	IMPase cell inh	HTT cytoprotect	NPSR antagonist
CCCCCCCCCCCCCCCC[N+](C)(C)Cc1ccccc1	/	/	?	/	-97%	/
COc1ccc(OC)c(S(=O)(=O)Nc2ccc(Oc3ccccc3)cc2)c1	?	0	-1%	1	-31%	-23%[46.1 µM]
Cc1ccc2oc(-c3cccc(NC(=S)NC(=O)c4cccs4)c3)nc2c1	0%	?	6%	/	10%[10 µM]	-25%
O=C(c1ccc2c(=O)n(-c3ccccc3)c(=O)[nH]c2c1)N1CCN(c2ccc(F)cc2)CC1	0%	-4	-8%	5	0%	-4%[46.1 µM]
CCOC(=O)c1sc(NC(=O)CSc2n[nH]c(-c3ccncc3)n2)c(C#N)c1C	8%	34	7.1µM*	14	-91%[10 µM]	-25%[46.1 µM]
O=C(NN1CCOCC1)c1cc(S(=O)(=O)Nc2cccc(C(F)(F)F)c2)ccc1Cl	-1%	-98*	?	-7	6%[10 µM]	10%[46.1 µM]
CN(C)CCOc1ncnc2c1oc1ccccc12	7%	-112*	?	10	15%	-7%[46.1 µM]
CCN(CC(=O)NCc1ccc(Cl)cc1)C(=O)/C=C/c1cccs1	/	/	-8%	/	-6%	-13%
CC(C)(CN)CN	0%[11.4 µM]	/	/	/	5%[10 µM]	/
CCOC(=O)C1(CCCc2ccccc2)CCN(C(=O)CCN2CCCCC2=O)CC1	/	/	2%[9.22 µM]	/	19%[10 µM]	8%
COc1ccc(F)cc1S(=O)(=O)Nc1ccccc1C(=O)O	-1%	/	/	/	/	/
O=S(=O)(Nc1ccccc1N1CCCCC1)c1ccc(Cl)s1	-6%	21	-2%[9.22 µM]	6	28%	-29%[46.1 µM]
COc1cccc(-c2nc(-c3ccccn3)no2)c1OC	-3%	-84*	-22%	1	-80%[0.074 µM]	-3%[46.1 µM]
COc1ccc(OC)c(-n2nnnc2SCC(=O)N2CCN(C(=O)c3ccco3)CC2)c1	/	/	24%[9.22 µM]	/	15%[10 µM]	-3%
COc1cccc2c1CCC1CC(=O)CC[C@@]21C (stereo partly drawn)	9%	/	/	/	/	/
Cc1csc(/C(=N\O)c2csc(C)n2)n1	-6%	-100*	-14%	-5	-2%[10 µM]	-8%[46.1 µM]
CCc1cccc(C)c1NC(=S)NCCc1c(C)[nH]c2ccc(C)cc12	?	?	?	/	/	-28%
Clc1nssc1=Nc1ccc(Br)cc1	/	/	?	/	-101%	-23%
O=S(=O)(NCC1CCCO1)c1ccc(S(=O)(=O)N2CCc3ccccc3C2)cc1 (stereo not drawn)	0%	-107*	-2%	1[1.84 µM]	16%[10 µM]	-3%[46.1 µM]
CCc1c(C)n([O-])c2c([n+]1=O)CCC2	-1%	-81*	-13%	1	11%[10 µM]	-4%[46.1 µM]
CCCCCCCCCn1ccc(=N)cc1	/	/	-32%[9.22 µM]	/	-34%[10 µM]	-44%
COc1ccc(CCNC(=O)c2ccc3c(c2)OCCO3)cc1	/	/	8%	/	/	14%
COc1ccc(NS(=O)(=O)c2cccc3cccnc23)cc1	5%	-28	13µM*	-1	-20%[10 µM]	-14%[46.1 µM]
CC1=C/C(=N\OS(=O)(=O)c2ccccc2)C(C)=CC1=O	-1%	-3	10%[9.22 µM]	21	-93%	2.5µM*
Cc1nc(SCCO)c2oc3ccccc3c2n1	7%	-108*	-5%	1	-29%[0.074 µM]	-5%[46.1 µM]
SMILES	ALOX12 inhib	PNC assembly inh	HTT aggregate	IMPase cell inh	HTT cytoprotect	NPSR antagonist
Oc1c(N=Nc2ccccn2)ccc2ccccc12	-6%	86	3.2µM*	43	-71%	?
COc1ccccc1C(C[N+](=O)[O-])c1c(N)n(C)c(=O)n(C)c1=O (stereo not drawn)	/	/	-16%[9.22 µM]	/	-64%[10 µM]	10µM*
CCCn1c(=O)c(C(=O)NCc2ccncc2)c(O)c2ccccc21	-28%	30	-19%	-8	-28%	-23%[46.1 µM]
CC(C)(C)OC(=O)N1CC=C2C(C#N)=C(N)C(C#N)(C#N)C(c3cccs3)C2C1 (stereo not drawn)	-8%	3	23%	1	-22%[10 µM]	-10%[46.1 µM]
O=C(CNC(=O)c1ccco1)NCC(=O)OC(C(=O)c1ccccc1)c1ccc(Cl)cc1 (stereo not drawn)	-6%	-100*	-21%	2	10%[10 µM]	3%[46.1 µM]
O=C(O)c1cccc(C(=O)O)c1S(=O)Cc1ccccc1 (stereo not drawn)	2%[11.4 µM]	/	/	/	1%[10 µM]	/
CC1(C)CC(=S)Nc2ccccc2S1	?	-100*	16%	-7	15%[10 µM]	-6%[46.1 µM]
CNC(=O)Nc1cccc(C(F)(F)F)c1	-4%	-100*	-18%	-2	3%[10 µM]	16%[46.1 µM]
CCn1c2ccccc2c2cnc(N=CN(C)C)c(C#N)c21	-3%	1	8.9µM*	3	-73%	-12%[46.1 µM]
CCCCCNC(=O)CCCCn1c(=O)[nH]c2cc(OCC)c(OCC)cc2c1=O	-5%	?	4%	-2	-13%	-7%[46.1 µM]
O=S(=O)(c1ccc2c(c1)OCCO2)N1CCC(O)(c2ccc(Cl)cc2)CC1	-7%	-125*	?	20	-7%	-8%[46.1 µM]
Cc1ccc(CC(Cc2nc3ccccc3[nH]2)c2nc3ccccc3[nH]2)cc1 (stereo not drawn)	-4%	/	/	-3	-14%[1.9 µM]	/
CC/C(=C\C1CCCCC1)C(NP(=O)(c1ccccc1)c1ccccc1)c1ccccc1 (stereo not drawn)	-4%	-90*	?	/	/	?
O=C(CSc1nnc(Cc2ccccc2)o1)NCc1ccc2c(c1)OCO2	/	/	-14%	/	-28%	-1%
O=C(Sc1ccccc1)c1cccc(Cn2cc(C(F)(F)F)ccc2=O)c1	/	/	-14%[9.22 µM]	/	8%[10 µM]	2%
CCOCC(=O)Nc1nc2ccc(S(C)(=O)=O)cc2s1	3%	-6	4%	10	-11%	-11%[46.1 µM]
